Bioassay records from PubChem BioAssay.
An excerpt weighted towards active compounds, which were near 1.2% of everything screened.
TRPV1 agonist: agonists of human vanilloid receptor 1 (TRPV1); Q8NER1; TRPV1-expressing cells, Fluo-8 calcium influx, agonist mode; activation, % at 8.33 µM; hit rate 0.19% among 320,000; in the data active = activation above about 80%; inconclusive = between about 30% and that limit; note: 0% is about no effect
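TRPV1-expressing cells were cultured overnight at 35.5C and loaded with Fluo-8 calcium dye for 40 to 90 min at room temperature. After a 10 s baseline, compound was added and calcium influx was read kinetically for 3 min (ex 480/em 520 nm).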
hERG WT inh: blocks the wildtype human KCNH2 potassium channel | U2OS, BacMam KCNH2, thallium flux FluxOr; stronger effect = lower value | activity change, % at 1.84 µM | hit rate 0.37% among 340,000;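 active = maximum activity change below -70%; inconclusive = maximum activity change between -70% and -50%; inactive = maximum activity change above -50%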; note: % is set by controls: 0 for no effect and ±100 for the full control effect
Target sequence (Q12809 whole entry, looked up): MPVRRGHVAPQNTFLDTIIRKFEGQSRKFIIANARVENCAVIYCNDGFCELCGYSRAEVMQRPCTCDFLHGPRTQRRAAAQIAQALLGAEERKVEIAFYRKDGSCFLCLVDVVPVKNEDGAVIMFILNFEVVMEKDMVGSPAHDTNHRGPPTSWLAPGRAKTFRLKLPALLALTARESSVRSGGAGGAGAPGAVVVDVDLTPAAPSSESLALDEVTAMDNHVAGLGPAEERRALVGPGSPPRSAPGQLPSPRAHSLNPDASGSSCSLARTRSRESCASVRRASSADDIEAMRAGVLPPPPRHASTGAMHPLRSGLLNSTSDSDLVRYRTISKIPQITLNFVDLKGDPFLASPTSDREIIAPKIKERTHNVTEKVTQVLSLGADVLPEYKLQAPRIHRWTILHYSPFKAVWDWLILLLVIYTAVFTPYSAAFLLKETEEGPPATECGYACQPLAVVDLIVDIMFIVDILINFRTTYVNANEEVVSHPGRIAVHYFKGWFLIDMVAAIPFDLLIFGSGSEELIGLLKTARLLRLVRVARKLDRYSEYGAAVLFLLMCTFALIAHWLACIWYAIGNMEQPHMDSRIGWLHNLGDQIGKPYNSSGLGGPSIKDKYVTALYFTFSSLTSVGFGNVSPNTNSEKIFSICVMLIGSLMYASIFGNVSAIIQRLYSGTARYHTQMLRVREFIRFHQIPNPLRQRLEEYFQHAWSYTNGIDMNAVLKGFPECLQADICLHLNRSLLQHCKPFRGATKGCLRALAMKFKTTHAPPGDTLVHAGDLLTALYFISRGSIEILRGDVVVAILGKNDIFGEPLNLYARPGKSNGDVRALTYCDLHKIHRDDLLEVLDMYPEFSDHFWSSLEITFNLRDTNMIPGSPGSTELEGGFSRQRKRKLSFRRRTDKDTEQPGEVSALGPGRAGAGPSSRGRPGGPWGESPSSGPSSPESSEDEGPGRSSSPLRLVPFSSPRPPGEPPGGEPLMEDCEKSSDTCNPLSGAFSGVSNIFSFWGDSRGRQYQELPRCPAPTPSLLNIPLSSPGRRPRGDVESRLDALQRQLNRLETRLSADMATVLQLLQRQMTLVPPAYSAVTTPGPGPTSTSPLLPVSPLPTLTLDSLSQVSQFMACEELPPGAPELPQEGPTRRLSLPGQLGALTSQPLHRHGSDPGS
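U2OS cells transduced with wild-type KCNH2 virus are loaded with FluxOr dye for 45 min, and thallium flux is measured in kinetic reads before and after stimulation buffer. Rate constants are normalized to DMSO controls.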
TRPV1 potentiator: enhances activation of the human vanilloid receptor TRPV1; TRPV1-expressing cells, Fluo-8 calcium influx, capsaicin EC20 potentiation; potentiation, % at 8.33 µM; hit rate 0.02% among 320,000; in the data active = potentiation above about 80%; inconclusive = between about 30% and that limit; note: 0% is about no effect
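Cells expressing TRPV1 were dye-loaded with Fluo-8 and read kinetically: 10 s baseline, 3 min after compound (agonist portion), then 2 min after EC20 capsaicin (allosteric enhancer portion). Calcium-bound dye fluorescence at 480/520 nm.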
KCNH2 3.1 block: inhibitors of human KCNH2 3.1 potassium channel isoform; hit rate 0.95% among 340,000; activity change, % (tested at about 1.8 µM); AID 720553; U2OS KCNH2 3.1, thallium flux FluxOr; stronger effect = lower value;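 active = maximum activity change below -70%; inconclusive = maximum activity change from -70% to -50%; inactive = maximum activity change above -50%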;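 note: thallium influx rate constant from kinetic fluorescence after stimulation buffer; % is set by controls: 0 for no effect and ±100 for the full control effect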
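Normalized rate constant (relative to positive and negative DMSO controls) derived from a 2 min kinetic fluorescence read after stimulation; U2OS cells expressing the 3.1 isoform via virus at 1.77 x 10^8 /mL.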
Numbers without * were called inactive.

Results for CSc1ccccc1NC(=O)CN(C)CC(=O)Nc1cc(C)ccc1C ?
TRPV1 agonist: 7.9; hERG WT inh: inactive; TRPV1 potentiator: -1.1; KCNH2 3.1 block: -75.6*

What do the screens show for `COc1ccc(-c2nc3cc(C)ccn3c2NCC2CCCO2)cc1OC` (stereo not drawn)?
hERG WT inh: -14.0; KCNH2 3.1 block: 4.0

How did CCN1C(=O)[C@H]2[C@@H](c3ccc(C(F)(F)F)cc3)N[C@]3(CCCN(Cc4cccn4C)C3=O)[C@H]2C1=O do in these assays?
hERG WT inh: 1.9; KCNH2 3.1 block: -2.2

What do the screens show for `COc1cccc(-c2noc(C3CCCN(C(=O)CC(C)(C)C)C3)n2)c1` (stereo not drawn)?
TRPV1 agonist: -4.5; hERG WT inh: -87.4*; TRPV1 potentiator: 2.1; KCNH2 3.1 block: -21.6

How did C/C(=N\NC(=O)CSc1nc2ccccc2o1)c1cccc(O)c1 do in these assays?
TRPV1 agonist: -2.3; hERG WT inh: 5.1; TRPV1 potentiator: 23.1; KCNH2 3.1 block: -115.9*

What do the screens show for `COc1cc(NC(=O)c2ccccc2F)ccc1NC(=O)c1cc2ccccc2o1`?
TRPV1 agonist: 8.1; hERG WT inh: 0.4; TRPV1 potentiator: -6.7; KCNH2 3.1 block: -71.2*

How did C[C@H](CO)N1C[C@H](C)[C@@H](CN(C)S(=O)(=O)c2ccccc2)Oc2ccc(NC(=O)Cn3cnnn3)cc2C1=O do in these assays?
hERG WT inh: -5.4; KCNH2 3.1 block: -92.4*

Results for COc1ccc(NC(=S)Nc2ccc3nccnc3c2)cc1 ?
TRPV1 agonist: -2.6; hERG WT inh: -4.0; TRPV1 potentiator: 21.8; KCNH2 3.1 block: 2.4

How did CC(NC(=O)c1ccccc1NC(=O)c1ccccc1)C(=O)N1CCOCC1 (stereo not drawn) do in these assays?
TRPV1 agonist: 80.2*; hERG WT inh: 1.3; TRPV1 potentiator: 7.1; KCNH2 3.1 block: -6.0

What do the screens show for `CCN(CC)c1ccc(CNc2nc3ccccc3n2CCN2CCOCC2)cc1`?
TRPV1 agonist: 10.5; hERG WT inh: 22.6; TRPV1 potentiator: -6.7; KCNH2 3.1 block: -77.2*

How did CCc1cc(SC#N)cc(C)c1NC(=O)CCl do in these assays?
TRPV1 agonist: -0.9; hERG WT inh: 4.0; TRPV1 potentiator: -2.9; KCNH2 3.1 block: -26.0

What do the screens show for `N#C/C(=C\c1ccc(C#N)cc1)C(=O)c1ccccc1`?
TRPV1 agonist: 3.5; hERG WT inh: -6.0; TRPV1 potentiator: inconclusive; KCNH2 3.1 block: -9.6

Results for COc1ccc(S(=O)(=O)N2CCOCC2)cc1NS(=O)(=O)c1ccc(F)c(F)c1 ?
hERG WT inh: -7.9; KCNH2 3.1 block: 0.4

How did COc1ccc(S(=O)(=O)NCC(=O)N(CC(=O)NCC2CCCO2)c2c(C)cccc2C)cc1 (stereo not drawn) do in these assays?
TRPV1 agonist: -1.0; hERG WT inh: 2.0; TRPV1 potentiator: 0.0; KCNH2 3.1 block: -73.7*

How did O=C(CN1CCN(c2ccc([N+](=O)[O-])cc2)CC1)c1ccccc1 do in these assays?
TRPV1 agonist: 0.8; hERG WT inh: 1.0; TRPV1 potentiator: 29.3; KCNH2 3.1 block: -8.5

Results for O=[N+]([O-])c1cc(Cl)cc(/C=N/NC(=S)Nc2ccc(S(=O)(=O)N3CCOCC3)cc2)c1O ?
TRPV1 agonist: 2.8; hERG WT inh: -6.5; TRPV1 potentiator: 4.6; KCNH2 3.1 block: 3.5

How did CCc1cccc(CC)c1N1C(=O)C2=C(SCCCS2)C1=O do in these assays?
hERG WT inh: -17.4; KCNH2 3.1 block: -3.3

Results for COc1ccc(NC2c3ncccc3C(=O)N2Cc2cccs2)cc1 (stereo not drawn) ?
TRPV1 agonist: inconclusive; hERG WT inh: -12.3; TRPV1 potentiator: -30.9; KCNH2 3.1 block: -9.8

How did COc1ccc(/C=N/NC(=O)c2nc(-c3ccccc3)cc(-c3ccccc3)n2)cc1OC do in these assays?
TRPV1 agonist: 1.4; hERG WT inh: -3.5; TRPV1 potentiator: 6.5; KCNH2 3.1 block: -72.4*

Results for Cc1ccc(Nc2nnc(SCC(=O)NCC3CCCO3)s2)cc1 (stereo not drawn) ?
hERG WT inh: -3.1; KCNH2 3.1 block: 16.0

How did Oc1ccc(Nc2nc(-c3ccccc3O)nc3ccccc23)cc1 do in these assays?
TRPV1 agonist: 26.5; hERG WT inh: 13.4; TRPV1 potentiator: -2.0; KCNH2 3.1 block: -118.4*

Results for CN(CC(=O)Nc1ccccc1Br)C(=O)c1ccc(COc2ccccc2)cc1 ?
TRPV1 agonist: 6.0; hERG WT inh: -24.7; TRPV1 potentiator: 1.7; KCNH2 3.1 block: -16.4

How did Cc1cc(O)c(C=Nc2ccc(Cl)cn2)c(=O)o1 do in these assays?
TRPV1 agonist: -1.0; hERG WT inh: 34.0; TRPV1 potentiator: 7.4; KCNH2 3.1 block: -14.8

How did O=C(Nc1cccc(C(=O)O)c1)/C(=C\c1cccc([N+](=O)[O-])c1)NC(=O)c1ccc(Br)cc1 do in these assays?
hERG WT inh: -8.6; KCNH2 3.1 block: 1.6

How did O=C1NC(=O)C2(CCCCC2C2CCCCC2)N1 (stereo not drawn) do in these assays?
hERG WT inh: -2.6; KCNH2 3.1 block: -10.7

How did Cc1nc(-c2cccs2)sc1C(=O)O do in these assays?
TRPV1 agonist: 0.6; hERG WT inh: -95.8*; TRPV1 potentiator: -1.0; KCNH2 3.1 block: 9.2

Results for COc1ccc(/C=C/C(=O)Nc2cccc(S(=O)(=O)N3CCOCC3)c2)cc1OC ?
TRPV1 agonist: -3.5; hERG WT inh: 1.6; TRPV1 potentiator: 4.3; KCNH2 3.1 block: 1.1

How did C#Cc1ccc(CN2CCN(CCc3ccccc3)C(CCO)C2)cc1 (stereo not drawn) do in these assays?
TRPV1 agonist: 2.3; hERG WT inh: 11.7; TRPV1 potentiator: 0.0; KCNH2 3.1 block: -73.5*

How did COc1ccc(/C=C(\NC(=O)c2ccc([N+](=O)[O-])cc2)C(=O)NCCN2CCOCC2)cc1 do in these assays?
TRPV1 agonist: 3.3; hERG WT inh: -118.1*; TRPV1 potentiator: -10.2; KCNH2 3.1 block: -77.9*

How did COc1ccc(/C=N/NC(=O)c2ccc(Cl)c(S(N)(=O)=O)c2)cc1OCC(N)=O do in these assays?
TRPV1 agonist: -6.7; hERG WT inh: 7.0; TRPV1 potentiator: 0.4; KCNH2 3.1 block: -3.0

Results for COc1ccc(S(=O)(=O)N(C)C)cc1NC(=O)c1ccc(OCC2CCCO2)cc1 (stereo not drawn) ?
hERG WT inh: 1.3; KCNH2 3.1 block: 2.2

How did Clc1cccc(CNCCCSc2ncccn2)c1Cl do in these assays?
TRPV1 agonist: 0.3; hERG WT inh: -9.4; TRPV1 potentiator: -0.1; KCNH2 3.1 block: -94.2*

How did COc1ccc(NC(=O)c2ccc(-c3ccccc3)cc2)cc1S(=O)(=O)N1CCOCC1 do in these assays?
TRPV1 agonist: -2.4; hERG WT inh: 0.9; TRPV1 potentiator: -3.9; KCNH2 3.1 block: -71.4*

What do the screens show for `O=c1[nH]nc(-c2ccccc2)c2ccccc12`?
TRPV1 agonist: 15.5; hERG WT inh: -10.6; TRPV1 potentiator: -4.9; KCNH2 3.1 block: -113.0*

How did CC1(C)NC(=O)N(CC(O)CN2C(=O)NC(C)(C)C2=O)C1=O do in these assays?
TRPV1 agonist: -1.4; hERG WT inh: -1.1; TRPV1 potentiator: 1.6; KCNH2 3.1 block: -4.5

What do the screens show for `COC(=O)c1c(NC(=O)c2nc3nc(C)cc(C(F)F)n3n2)sc2c1CCC2`?
TRPV1 agonist: -1.9; hERG WT inh: 11.2; TRPV1 potentiator: 91.1*; KCNH2 3.1 block: 14.8
